Data on 33 compounds can be found in PubChem BioAssay AID720517 (National Center for Advancing Translational Sciences (NCATS), 2013).

The nature of the test: qHTS for Inhibitors of Cell Surface uPA Generation: FP59 Counterscreen for Cherry-picked Compounds. A general note: Quantitative high-throughput screening tests each substance at several concentrations.

Each structure is given as a SMILES string. Inconclusive results are not listed. A call without a number means that no potency is given here. The source made the active and inactive calls. Calls follow the shape of the dose curve; as a rule, active = well fitted activation curve with a large enough effect; inconclusive = small, poorly fitted or top-dose-only effect; inactive = flat fitted curve, though single readings scatter.

With `CCc1ccc(OCC(=O)N(Cc2cccs2)C2CCS(=O)(=O)C2)cc1` (stereo not drawn), the Potency result is “inactive”.

Consider `CCCCn1c(N)c(N(CCC(C)C)C(=O)c2sc3nc4n(c(=O)c3c2C)CCC4)c(=O)[nH]c1=O`, for which the Potency entry was “inactive”.

For `CCOc1cc(/C=C(\C#N)C(=O)NCc2cccnc2)ccc1O`, the Potency result is “inactive”.

With `O=C1[C@H]2[C@@H](c3ccc(F)cc3)N3C(=O)N(c4cccc(Br)c4)C(=O)[C@@]3(Cc3ccc(Cl)cc3)[C@H]2C(=O)N1C1CCCCC1`, the Potency result was “inactive”.

Consider `Cc1c(C(=O)N(Cc2ccccc2Cl)C2CCS(=O)(=O)C2)oc2ccccc12` (stereo not drawn), for which the Potency result is “inactive”.

`O=C(NCC1CCCO1)c1ccc(NC(=O)c2ccc([N+](=O)[O-])cc2)cc1` (stereo not drawn): the Potency entry was “inactive”.

As for `O=C(c1cc(COc2ccc(F)cc2Cl)on1)N1CCCCCC1`, the Potency result was “inactive”.

As to `CCOc1cc(C(=S)N2CCOCC2)ccc1OC(=O)c1cccc(C)c1`, the Potency entry was “inactive”.

Consider `Cc1ccc(S(=O)(=O)Nc2nc(C)cc(N/N=C/c3ccc(O)cc3)n2)cc1`, for which the Potency entry was “inactive”.

With `CCOC(=O)C1CCCN(CC(=O)Nc2ccc(C(=O)Nc3ccccc3OC)cc2)C1` (stereo not drawn), the Potency result was “inactive”.

`OCCN(Cc1ccccc1)CC(O)COc1ccc2c(c1)OCO2` (stereo not drawn): the Potency result was “inactive”.

On to `COc1ccc(NC(=O)CC(C)CC(=O)NCc2ccccc2)c(OC)c1` (stereo not drawn), for which the Potency result is “inactive”.

Take `COc1ccc(NS(=O)(=O)c2c(C)n(C)c(=O)n(C)c2=O)cc1OC`: the Potency result is “inactive”.

Turning to `O=C(COc1cc2oc(=O)cc(-c3ccccc3)c2cc1Cl)NC(Cc1c[nH]c2ccc(O)cc12)C(=O)O` (stereo not drawn), the Potency entry was “inactive”.

Take `O=C(O)CCCC(=O)NCCCCc1ccccc1`: the Potency entry is “inactive”.

For the compound `COc1ccc(N(CN2C(=O)c3ccccc3C2=O)C(=O)C(C)C)cc1`, the Potency result is “inactive”.

For `Cc1ccccc1-c1nnc(SCC(=O)NCC2CCCO2)o1` (stereo not drawn), the Potency result is “inactive”.

Consider `O=C(CCc1ccccc1)NNC(=O)c1cccc(F)c1`, for which the Potency result is “inactive”.

With `Cc1oc2c(Cl)c(Cl)c(O)c(CN(C)C)c2c1C(=O)c1ccc(Cl)cc1`, the Potency entry was “inactive”.

In the case of `O=C(NCC1CCCO1)c1c(O)c2cccc3c2n(c1=O)CCC3` (stereo not drawn), the Potency entry was “inactive”.

In the case of `CCn1c(=O)cc(C(=O)OC)sc1=Nc1ccc(F)c(F)c1`, the Potency entry was “inactive”.

Turning to `O=C(NCCc1ccccc1)C1CCC(=O)N(Cc2cccc(C(F)(F)F)c2)C1` (stereo not drawn), the Potency result was “inactive”.

On to `CCC(CC)Nc1ccc(C(CC(N)=O)NC(=O)Cc2ccc(Br)cc2)cc1[N+](=O)[O-]` (stereo not drawn), for which the Potency result is “inactive”.

In the case of `O=C(Cc1ccc(Cl)cc1)c1c[nH]c(C(=O)NCCCn2ccnc2)c1`, the Potency result is “inactive”.

Regarding `Cc1[nH]c2ccc(C(=O)OC(C)C(=O)NC3CCCCC3C)cc2c1C` (stereo not drawn), the Potency entry is “inactive”.

Regarding `O=C(NCCc1cn2ccsc2n1)c1cccs1`, the Potency result was “inactive”.

`O=C(NNC(=O)c1ccc2ccccc2c1)Nc1ccc(F)cc1`: the Potency entry is “inactive”.

On to `O=C1CCCC/C1=C\Nc1ccc(S(=O)(=O)Nc2cnc3ccccc3n2)cc1`, for which the Potency result was “inactive”.

For `Cc1cccc(/C=N/Nc2cc(N3CCOCC3)nc(N3CCOCC3)n2)c1`, the Potency result is “inactive”.

For the compound `Brc1ccsc1/C=N/Nc1ccccc1`, the Potency entry was “inactive”.

For the compound `CC1CC(=O)Nc2ccccc2N1C(=O)Cn1cnc2ccc(Br)cc2c1=O` (stereo not drawn), the Potency result is “inactive”.

Regarding `COc1ccc(-c2cc3nc(-c4ccccc4)cc(N4CCCC(O)C4)n3n2)cc1` (stereo not drawn), the Potency entry is “inactive”.

Regarding `Cc1ccc(C(CC(=O)N2CCCC2)c2ccccc2)c(O)c1` (stereo not drawn), the Potency entry is “inactive”.
